Sampled rows, rich in hits. Any-hit rate of the full collection: about 1.8%.
ABCB6 inh MLPCN – blocks the human ABCB6 transporter; Q9NP58; K562-ABCB6 porphyrin accumulation, flow cytometry, 1 h; active compounds read low; fluorescence ratio to DMSO, % at 10 µM; 360,000 compounds, 0.19% hits;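 active means fluorescence ratio to DMSO below 75%, the collection mean minus 3 SD; inconclusive means too few cells collected in the well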;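 further: signal is porphyrin accumulated inside mitochondria; 100% equals median channel fluorescence of DMSO control wells; lower ratio means ABCB6 inhibition with less porphyrin fluorescence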
Myeloid diff 2 – myeloid differentiation induction; ER-HoxA9 myeloid progenitors, lysozyme-GFP differentiation, flow cytometry; calls only at 10 µM; 360,000 compounds, 1% hits;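 active means normalized GFP-positive differentiation at or above the plate's own cutoff, the solvent-only control mean plus 3 SD; inconclusive means no clear call, values can overlap the other calls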;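 further: cells exposed to compound for four days before flow analysis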
Exocytosis inh – blocks lytic granule exocytosis. TALL-104 LAMP-1 surface exposure, flow cytometry; cells stimulated with thapsigargin and PMA. 360,000 compounds, 0.66% hits. inhibition, % at 10 µM;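 active means inhibition above about 55%, limit read from the data; inconclusive means no clear call, values can overlap the other calls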
The depositor's hits bear a star; i = inactive; ? = inconclusive; . = not tested or not shown; + = active, no number.

SMILES	ABCB6 inh MLPCN	Myeloid diff 2	Exocytosis inh
Cc1ccc(S(=O)(=O)N2CCN(C(=O)COC(=O)/C=C/c3ccccc3)CC2)c(C)c1	98	i	-4
O=c1c(/C=C(\O)c2ccccc2)nc2ccccc2n1-c1ccccc1	979	+	1
CC(C)C(=O)NC(=S)/C=C1/N(C)c2ccccc2C1(C)C	625	+	4
CC(C)N(Cc1nc(-c2ccc3c(c2)OCO3)no1)Cc1nccn1C	96	i	4
NS(=O)(=O)c1ccc(CCNC(c2ccccc2)c2ccccc2)cc1	93	i	8
COc1cccc(/C=N/NC(=O)C(=O)N/N=C/c2cccc(OC)c2O)c1O	109	i	0
Cc1ccc2nc(N3CC(=O)Nc4ccccc43)nc(-c3ccccc3)c2c1	113	+	1
Fc1ccc(Br)cc1C1C=C(c2ccc(Br)cc2)Nc2ncnn21 (centres undefined)	90	i	10
CC(C)Cc1ccc(C(C)C(=O)O)cc1 (centres undefined)	206	+	-2
CCOC(=O)Cn1cc(/C=C/[N+](=O)[O-])c2ccccc21	103	i	-3
Cc1cc(N/N=C/c2c(O)ccc3ccccc23)nc(-c2ccccc2O)n1	91	i	96*
CCCCc1ccc(S(=O)(=O)NNC(=S)NCc2ccco2)cc1	97	i	2
Cc1ccc(OCc2ccc(C(=O)NN)o2)cc1C	96	i	2
COc1ncccc1-c1cc2nc(NCCCN(C)C)n(C)c(=O)c2s1	96	i	6
O=C(Cn1ccc(C(F)(F)F)n1)Nc1cccc(S(=O)(=O)N2CCCCC2)c1	98	i	-2
O=C(C1CCC(=O)N(C2CC2)C1)N1CCC(Oc2cccc(F)c2)CC1 (centres undefined)	107	i	-1
COc1ccc(-c2nc(CN3CCC(C(=O)NC4CC4)CC3)c(C)o2)cc1OC	95	i	1
Cc1ccc(NC(=O)Cn2cc(C=O)c3ccccc32)cc1	93	i	-4
Clc1ccc2c(c1)C(N1CCNCC1)Cc1ccccc1S2 (centres undefined)	94	i	73*
Cc1ccc(OCC(=O)c2cc(C)n(-c3cc(C)on3)c2C)c([N+](=O)[O-])n1	98	+	-3
COc1ccc(S(=O)(=O)N2CCC(C(=O)NN3CCCCC3)CC2)cc1	102	i	26
CCOC(=O)[C@H]1[C@H]2COc3ccccc3[C@@H]2N2C(=O)c3cc(F)c(F)cc3NC(=O)[C@@]12C	95	i	-17
COC(=O)c1cccc(CN2C(=O)C(C)Sc3cc(Cl)ccc32)c1 (centres undefined)	91	i	-4
Cc1nc2ccc([N+](=O)[O-])cc2nc1C	96	i	10
O=C(c1ccco1)N1CCN(c2ncnc3scc(-c4cccs4)c23)CC1	98	+	1
SMILES	ABCB6 inh MLPCN	Myeloid diff 2	Exocytosis inh
CCOC(=O)c1c(NC(=O)CSc2nc3ccccc3[nH]2)sc2c1CC(C)(C)NC2(C)C	101	i	-1
O=C(NCc1ccccc1)c1ccc(C(=O)NCc2ccccc2)cc1	87	i	0
COC(=O)Nc1nc(-c2cc(Cl)ccc2Cl)cs1	102	i	1
CSc1ccc(S(=O)(=O)Nc2ccc3c(c2)OCCO3)cc1	95	+	2
Cc1ccc(C2=CC(c3ccccc3)n3ncnc3N2)cc1 (centres undefined)	98	i	68*
Cc1c(Cl)ccc2sc(NC(=O)c3ccco3)nc12	97	i	-1
COCCCN1C(=O)C(CC(=O)NCCN2CCOCC2)CC(C(=O)N2CCOCC2)=C1C (centres undefined)	101	i	-2
O=C1C=C(OCCF)CC(c2cccc([N+](=O)[O-])c2)O1 (centres undefined)	.	i	10
COc1cccc(-c2nc(NCc3ccco3)c3ccccc3n2)c1O	108	i	-2
O=C(CN1CCN(C(=O)c2cc(C3CC3)nn2-c2ccccc2)CC1)Nc1ccc(F)cc1	86	i	-3
Cn1c(=O)[nH]c(Nc2ccccc2)c([N+](=O)[O-])c1=O	98	i	2
CCN(CC(=O)Nc1ccc(NC(C)=O)cc1)C(=O)c1ccc(Sc2nncn2C)c([N+](=O)[O-])c1	95	i	0
O=C(NC1CC1)c1sc2cc(Cl)ccc2c1Cl	100	i	13
CC1(C)CC(=O)C(=Cc2cn(CCC#N)nc2-c2ccc(F)cc2)C(=O)C1	101	i	28
O=c1c(N=Nc2ccc(O)cc2)c(-c2ccccc2)[nH]n1-c1ccc([N+](=O)[O-])cc1	183	+	-2
CCN(c1ccc(NC(=O)COC(=O)C(C)N=C2NS(=O)(=O)c3ccccc32)cc1)C(C)C (centres undefined)	104	i	-4
N#CC(=Cc1ccccn1)c1nc(-c2ccc(Cl)cc2)cs1	165	+	-1
N#Cc1cc2c(=O)n3ccccc3nc2n(-c2ccccc2Cl)c1=O	258	+	-1
O=C(CCN1CCCCCC1)Nc1ccccc1F	94	i	-1
COc1ccc(CCNC(=O)c2c(O)c3ccccc3[nH]c2=O)cc1	101	i	0
CCN(CC)S(=O)(=O)c1ccc(NC2c3ccccc3C(=O)N2CCN2CCOCC2)cc1 (centres undefined)	103	+	5
CN1C(=O)N(S(=O)(=O)c2ccc(F)c(F)c2F)C(=O)C1(C)C	99	+	3
CC(Oc1cccc(Cl)c1)C(=O)Nc1ccc(S(=O)(=O)N(C)C2CCN(C)CC2)cc1 (centres undefined)	101	+	-2
O=C(Cc1ccc([N+](=O)[O-])cc1)OCc1c(F)cccc1Cl	100	i	1
CCCNC(=O)C1(C)CCCN(Cc2ccccc2C#N)C1 (centres undefined)	103	?	-6
SMILES	ABCB6 inh MLPCN	Myeloid diff 2	Exocytosis inh
COc1ccc(OC)c(NC(=O)CN(c2ccc(C)cc2)S(=O)(=O)c2c(C)noc2C)c1	86	i	3
COc1ccccc1N1C(=O)S/C(=C\c2cc(C)n(C)c2C)C1=O	98	i	0
COc1ccc(CCNC(=O)c2ccccc2NS(=O)(=O)c2c(F)cccc2F)cc1	98	i	11
Cc1cc(NC(=O)CSc2nc(CCC3CCCC3)nc3ccccc23)no1	101	+	1
COc1ccccc1NC(=O)C[n+]1ccccc1C	138	i	1
Cc1ccc(-c2ccc(/C=C/C(=O)c3ccccc3)o2)cc1	105	?	68*
NNC(=O)c1[nH]c2ccc(Br)cc2c1-c1ccccc1	101	+	20
COc1ccc(S(=O)(=O)NC2CC2)cc1Br	94	+	11
COc1ccc(C(=O)NC(=S)Nc2ccc3[nH]c(=O)[nH]c3c2)cc1	95	i	-6
CCOc1ccccc1NC(=O)Nc1ccc2c(c1)CCC2	103	+	-2
CCOc1cccc(C(=O)N(Cc2ccco2)C2CCS(=O)(=O)C2)c1 (centres undefined)	99	i	1
COc1ccc(C=C2C(=O)c3ccccc3C2=O)cc1O	103	i	4
